# Measurements published in PubChem BioAssay AID1117293 (Broad Institute, 2014).
# Measured potencies and affinities stand elsewhere. Results filed as inconclusive are left out. The source made the active and inactive calls.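 The calls were made as follows: active = cytotoxic in every repeat run, with fitted half-maximal concentration at most twice the top tested dose; inconclusive = runs disagree, or flat partial drop, or poor curve fit; inactive = inactive in every run.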
# Assay: HEK293T cell cytotoxicity, dose response, cytotoxicity control, CellTiter-Glo luminescence, dry powder, set 20 (AID 1117293)
# Conditions: HEK293T viability, CellTiter-Glo ATP luminescence, 72 h; series mostly up to 26 µM
row,SMILES,outcome
1,O=S(=O)(Nc1cc(C(F)(F)F)ccc1N1CCCCC1)c1ccc(C(F)(F)F)cc1,inactive
2,Cc1ccc(NC(=O)NC2(C(=O)N3CCOCC3)CCCCC2)cc1,inactive
3,CC(=O)N1CCN(C(=O)C2(NC(=O)Nc3ccccc3C(F)(F)F)CCCCC2)CC1,inactive
4,CC(=O)N1CCN(C(=O)C2(NC(=O)Nc3cccc(F)c3)CCCCC2)CC1,inactive
5,CC(=O)N1CCN(C(=O)C2(NC(=O)Nc3ccccc3)CCCC2)CC1,inactive
6,COc1ccc(C(=O)O)cc1S(=O)(=O)Nc1ccc(N2CCCCC2)cc1C(F)(F)F,inactive
7,Cc1ccccc1S(=O)(=O)Nc1cc(C(F)(F)F)ccc1N1CCCCC1,inactive
8,COc1ccc(C(=O)O)cc1S(=O)(=O)Nc1cc(C(F)(F)F)ccc1N1CCCCC1,inactive
9,O=[N+]([O-])c1ccc(S(=O)(=O)Nc2cc(C(F)(F)F)ccc2N2CCCCC2)c([N+](=O)[O-])c1,inactive
10,COc1ccc(C(=O)O)cc1S(=O)(=O)Nc1cc(C(F)(F)F)ccc1N1CCN(C(C)=O)CC1,inactive
11,COc1ccc(C(=O)Nc2cc(C(F)(F)F)ccc2N2CCOCC2)cc1S(=O)(=O)O,inactive
12,O=[N+]([O-])c1cccc(S(=O)(=O)Nc2cc(C(F)(F)F)ccc2N2CCCCC2)c1,inactive
13,COc1ccc(C(=O)O)cc1S(=O)(=O)Nc1cccc(N2CCCCC2)c1C(F)(F)F,inactive
14,O=S(=O)(Nc1cc(C(F)(F)F)ccc1N1CCCCC1)c1ccc(Br)cc1,inactive
15,O=S(=O)(Nc1cc(C(F)(F)F)ccc1N1CCCCC1)c1ccccc1,inactive
16,CC(=O)N1CCN(C(=O)C2CCCN2C(=O)Nc2ccc(C)cc2)CC1 (centres undefined),inactive
17,CC(=O)N1CCN(C(=O)C2(NC(=O)Nc3cccc(C(F)(F)F)c3)CCCCC2)CC1,inactive
18,COc1ccc(C(=O)Nc2cc(C)ccc2N2CCCCC2)cc1S(=O)(=O)O,inactive
19,COc1ccc(C(=O)O)cc1S(=O)(=O)N1CCN(c2ccc(C(F)(F)F)cc2N)CC1,inactive
20,CC(=O)N1CCN(C(=O)C2(NC(=O)NCCc3ccccc3)CCCCC2)CC1,inactive
21,COc1ccc(C(=O)Nc2cc(C(F)(F)F)ccc2N2CCCCC2)cc1S(=O)(=O)O,inactive
22,CC(=O)N1CCN(C(=O)CNC(=O)Nc2ccc(C)cc2)CC1,inactive
23,COc1ccc(C(=O)Nc2cc(F)ccc2N2CCCCC2)cc1S(=O)(=O)O,inactive
24,O=S(=O)(Nc1cc(C(F)(F)F)ccc1N1CCCCC1)c1ccc(F)cc1,inactive
